# Results taken from PubChem BioAssay (NCI).
# Compounds without any hit were thinned out: in the full panel of roughly 79,000, 15% have a hit. The source made the active and inactive calls. Cut-off read from the data, not from the text of the source: active = growth inhibition above about 70%; inactive = the rest.
# Assay: NCI Yeast Anticancer Drug Screen. Data for the mec2-1 strain (AID 157)
# Conditions: S. cerevisiae mec2-1 strain, at 50.0 µM (retest, dose inferred, filed as 5.0), active compounds read high
# Method in brief: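 Readout is yeast growth inhibition, normalised to vehicle-treated controls, in the mec2-1 strain exposed to compound.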
row,SMILES,growth inhibition
1,O=C1CCC(Cc2ccc(C(F)(F)F)cc2)C(=O)N1 (stereo unspecified),3% (inactive)
2,Oc1cc(O)c2c(c1)OC(c1ccc(O)c(O)c1)C(OC1(c3cc(O)c(O)c(O)c3)Oc3cc(O)cc(O)c3C(O)C1O)C2 (stereo unspecified),-27% (inactive)
3,Cc1cccc(N=Nc2ccc(O)cc2)c1,98% (active)
4,Cc1c2c(c(C)c3c4c(oc13)CCCC4)C=NCC2,41% (inactive)
5,CCOC(=O)C(=CCC1NCCc2c1[nH]c1ccccc21)C(=O)OCC (stereo unspecified),97% (active)
6,CCOC(=O)C1=C(c2ccccc2)SC(c2ccccc2)N(C(C)C)C1=O (stereo unspecified),51% (inactive)
7,CN(C)CCCNc1cc(/C=C/c2ccc([N+](=O)[O-])cc2)nc2ccccc12,38% (inactive)
8,CC(CN(C)C)C(=O)c1cn(C)c2ccccc12 (stereo unspecified),2% (inactive)
9,Nc1ccccc1/C=C/c1c[nH]c2ccccc12,98% (active)
10,Cc1c(CNc2ccc(Cl)c(Cl)c2Cl)cnc2nc(N)nc(N)c12,53% (inactive)
11,O=C(c1cccs1)N(C(=S)N1CCN(c2ccccn2)CC1)c1ccccc1,8% (inactive)
12,COc1ccccc1/C=C1\NC(=S)N(/C=C2\C(=O)Oc3ccccc3C2=O)C1=O,25% (inactive)
13,Cc1cc(O)c(C)c(C)c1N=Nc1ccccc1,-51% (inactive)
14,O=S1CCS(=O)C1c1ccccc1 (stereo unspecified),26% (inactive)
15,Cc1ccc2nc(-c3ccc(N)cc3)sc2c1,8% (inactive)
16,CC1OC(OC2C(Oc3c(-c4ccc(O)c(O)c4O)oc4cc(O)ccc4c3=O)OC(CO)C(O)C2O)C(O)C(O)C1O (stereo unspecified),0% (inactive)
17,O=C(OCc1ccccc1CN1CCOCC1)c1cccc(Br)c1,3% (inactive)
18,C=CCOCC(C)OC(=O)C(C)C (stereo unspecified),-52% (inactive)
19,CC(C)(C)OC(=O)N[C@H]1CC2(C=C(Cl)C(=O)C(Cl)=C2)OC1=O,72% (active)
20,CC(Nc1ccc(Cl)c(Cl)c1)c1ccncc1 (stereo unspecified),95% (active)
21,COc1ccccc1/C=C(\NC(=O)c1ccccc1)c1nc2ccccc2[nH]1,98% (active)
22,CCCCCCC(O)(CCCCCC)CCCCCC,-34% (inactive)

# Same assay, conditions: S. cerevisiae mec2-1 strain, at 50.0 µM, active compounds read high
row,SMILES,growth inhibition
1,Clc1cc2n[nH]nc2c(Cl)c1Cl,95.9% (active)
2,NSc1ccc(N)s1,28.9% (inactive)
3,O=C1C2=C(CCCC2)C(=O)C(Cl)C1Cl (stereo unspecified),99.3% (active)
4,O=C(COc1ccc2ccccc2c1)NC1c2ccccc2Oc2ccccc21,17.4% (inactive)
5,COc1ccc(-c2cc(-c3ccco3)c(C#N)c(=S)n2C2OC(CO)C(O)C(O)C2O)cc1 (stereo unspecified),4.3% (inactive)
6,Clc1cccc(Cl)c1C(Nc1nncs1)Nc1nncs1,79.8% (active)
7,COC([C@@H](OC(=O)c1ccccc1)[C@H](OC(=O)c1ccccc1)C(O)COC(=O)c1ccccc1)n1cc(C)c(=O)[nH]c1=O (stereo partly specified),49.5% (inactive)
8,C1=C(c2c(-c3ccccc3)[nH]c3ccccc23)Cc2ccccc21,43.7% (inactive)
9,CC12C(=O)OC(=O)C1C1c3ccccc3C2c2ccccc21 (stereo unspecified),89.5% (active)
10,O=C(N/C(=C\c1ccc(/C=C(\NC(=O)c2ccccc2)c2nc3ccccc3s2)cc1)c1nc2ccccc2s1)c1ccccc1,87.5% (active)
11,COS(=O)c1cc(Cl)cc(Cl)c1OC(=O)CSSCC(=O)Oc1c(Cl)cc(Cl)cc1S(=O)OC (stereo unspecified),99.3% (active)
12,COc1cc2c3c(c4ccc(OC)c(OC)c4c2cc1OC)CN1CCC[C@@H]1C3,93.5% (active)
13,N#CSC#CCCC#CSC#N,93.9% (active)
14,Nc1nc(-c2ccc(Cl)cc2)c(N=Nc2ccc(Br)cc2)s1,98% (active)
15,CC(=O)C(C(C)=O)C1C=CC=CC=C1,92.5% (active)
16,CCCCN(C(=O)c1ccccc1)C1CCC(=O)c2[nH]c3ccccc3c21 (stereo unspecified),89.3% (active)
17,S=C(Nc1ccc(Cl)c(Cl)c1)N1c2ccccc2-n2cccc2C1c1cccnc1 (stereo unspecified),84.5% (active)
18,O=C1CCC(Cc2ccc(C(F)(F)F)cc2)C(=O)N1 (stereo unspecified),22.1% (inactive)
19,Oc1cc(O)c2c(c1)OC(c1ccc(O)c(O)c1)C(OC1(c3cc(O)c(O)c(O)c3)Oc3cc(O)cc(O)c3C(O)C1O)C2 (stereo unspecified),-18.2% (inactive)
20,Cc1cccc(N=Nc2ccc(O)cc2)c1,99.5% (active)

row,SMILES,growth inhibition
1,Cc1c2c(c(C)c3c4c(oc13)CCCC4)C=NCC2,92.8% (active)
2,CCOC(=O)C(=CCC1NCCc2c1[nH]c1ccccc21)C(=O)OCC (stereo unspecified),91.7% (active)
3,CCOC(=O)C1=C(c2ccccc2)SC(c2ccccc2)N(C(C)C)C1=O (stereo unspecified),88% (active)
4,CN(C)CCCNc1cc(/C=C/c2ccc([N+](=O)[O-])cc2)nc2ccccc12,68.5% (inactive)
5,CC(CN(C)C)C(=O)c1cn(C)c2ccccc12 (stereo unspecified),16.8% (inactive)
6,Nc1ccccc1/C=C/c1c[nH]c2ccccc12,97.5% (active)
7,Cc1c(CNc2ccc(Cl)c(Cl)c2Cl)cnc2nc(N)nc(N)c12,44.5% (inactive)
8,O=C(c1cccs1)N(C(=S)N1CCN(c2ccccn2)CC1)c1ccccc1,7.85% (inactive)
9,COc1ccccc1/C=C1\NC(=S)N(/C=C2\C(=O)Oc3ccccc3C2=O)C1=O,29.9% (inactive)
10,Cc1cc(O)c(C)c(C)c1N=Nc1ccccc1,6.3% (inactive)
11,O=S1CCS(=O)C1c1ccccc1 (stereo unspecified),61% (inactive)
12,Cc1ccc2nc(-c3ccc(N)cc3)sc2c1,34.5% (inactive)
13,CC1OC(OC2C(Oc3c(-c4ccc(O)c(O)c4O)oc4cc(O)ccc4c3=O)OC(CO)C(O)C2O)C(O)C(O)C1O (stereo unspecified),-5.3% (inactive)
14,O=C(OCc1ccccc1CN1CCOCC1)c1cccc(Br)c1,9.4% (inactive)
15,C=CCOCC(C)OC(=O)C(C)C (stereo unspecified),-6.9% (inactive)
16,CC(C)(C)OC(=O)N[C@H]1CC2(C=C(Cl)C(=O)C(Cl)=C2)OC1=O,80.8% (active)
17,CC(Nc1ccc(Cl)c(Cl)c1)c1ccncc1 (stereo unspecified),85.8% (active)
18,COc1ccccc1/C=C(\NC(=O)c1ccccc1)c1nc2ccccc2[nH]1,95% (active)
19,CCCCCCC(O)(CCCCCC)CCCCCC,32.8% (inactive)
